This passage reports inhibition results from PubChem BioAssay AID1135 (Sanford-Burnham Center for Chemical Genomics, 2008).

Hit rate of the full screen: of about 200,000 compounds, about 65 (0.03%) were called active. The sample holds actives, similar compounds and a random draw of the others, so the mix is not that of the screen. Unmarked numbers belong to inactive results.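 How the source made its calls: active means over 50% inhibition of tissue-nonspecific alkaline phosphatase at 20 µM in the single-dose screen; inactive means the rest.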

Chain of Alkaline phosphatase, tissue-nonspecific isozyme (Homo sapiens) (P05186 whole entry, looked up): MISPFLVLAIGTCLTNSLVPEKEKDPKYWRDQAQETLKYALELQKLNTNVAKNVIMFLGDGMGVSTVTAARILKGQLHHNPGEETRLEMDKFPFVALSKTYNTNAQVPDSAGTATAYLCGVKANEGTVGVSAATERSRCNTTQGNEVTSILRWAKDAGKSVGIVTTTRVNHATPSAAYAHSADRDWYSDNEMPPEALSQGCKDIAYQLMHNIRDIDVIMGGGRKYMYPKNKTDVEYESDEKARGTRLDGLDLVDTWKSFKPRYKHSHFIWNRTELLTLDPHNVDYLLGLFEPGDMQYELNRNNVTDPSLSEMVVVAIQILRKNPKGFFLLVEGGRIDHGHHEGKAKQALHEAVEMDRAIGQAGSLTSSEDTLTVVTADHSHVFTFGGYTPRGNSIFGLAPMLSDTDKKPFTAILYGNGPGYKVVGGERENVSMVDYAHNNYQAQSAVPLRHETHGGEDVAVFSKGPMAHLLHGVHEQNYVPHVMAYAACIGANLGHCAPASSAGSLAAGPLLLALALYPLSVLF

The assay concerns the target Alkaline phosphatase, tissue-nonspecific isozyme (Homo sapiens) (UniProt P05186). The assay is described as follows: blockers of alkaline phosphatase TNAP activity – biochemical, luminescent, high phosphate acceptor level, uHTS, primary screen (AID 1135).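 Further: plate controls were DMSO wells for no effect and EDTA-quenched wells as full inhibition for full effect.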 As to conditions: purified TNAP, CDP-star luminescence, 1 M DEA; at 20 µM; active compounds read high.
`S=C(Nc1ccc(Br)cc1Cl)NC1CCN(Cc2ccccc2)CC1`: the inhibition (commonly the drop in the measured response relative to a control, in per cent) was -5.2%.
In the case of `O=C1OC(OC(=O)c2ccccc2Br)C(N2CCOCC2)=C1Cl` (configuration not stated) it was 4.1%.
In the case of `CC(=O)c1ccc(N2CCN(CC(=O)Nc3ccccc3N3CCOCC3)CC2)cc1` it was -5.4%.
The same measure for `Cc1ccc2[nH]c(=O)c(CN(CC3COCCO3)C(=O)Nc3ccccc3C)cc2c1` (configuration not stated): -4.6%; for `CCC(C)NC(=O)c1nn(C)c(=O)c2ccccc12` (configuration not stated): -4.5%.
Regarding `NS(=O)(=O)c1ccc(CCNC(=O)c2ccc(Cl)cc2[N+](=O)[O-])cc1`, the inhibition is 5.9%.
In the case of `C/C(=N\NC(=O)c1ccc(NS(=O)(=O)c2cccs2)cc1)c1ccc2ccccc2c1` it was -2.7%; in that of `Cc1nc2ccccc2nc(C)c1=NOCc1ccc(Cl)cc1Cl`, -3.2%; in that of `O=C(Nc1ccc(N2CCN(C(=O)c3cccs3)CC2)cc1)c1cccnc1Cl`, -2.2%.
Regarding `COc1cccc(C(=O)Oc2cc(C)[nH]c(=O)c2[N+](=O)[O-])c1`, the inhibition was -4.1%.
In the case of `Cc1ccc(OCC(=O)NC(C)c2ccccc2)c([N+](=O)[O-])n1` (configuration not stated) it was -1.6%; in that of `COc1cccc(OC)c1C(=O)OCC(=O)/C(C#N)=C(\C)N`, 0.2%.
In the case of `O=C(COc1ccc(Cl)cc1)NCc1nnc(SCC(=O)NCC2CCCO2)o1` (configuration not stated) it was -2.4%.
The same measure for `C=CCn1c(SCCOc2ccc(OC)cc2)nnc1C(NC(=O)c1ccc(OC)cc1)C(C)C` (configuration not stated): -3.4%; for `COc1ccc(NS(=O)(=O)c2cc(NC(=O)C3CCCCC3)ccc2N2CCOCC2)cc1`: 0.1%; for `CC(=O)Nc1sc2c(c1C(c1cccc(F)c1)N1CCN(CCO)CC1)CCCC2` (configuration not stated): -3.5%.
For `S=C(NCCc1ccccc1)NCC1CCCO1` (configuration not stated), the inhibition is -0.7%.
Take `CCCn1nc(C(=O)Nc2ccc3nc(C)sc3c2)c2ccccc2c1=O`: the inhibition was 0%.
As to `COc1ccc(C/C(N)=N/OC(=O)c2ccco2)cc1OC`, the inhibition is -4.3%.
The same measure for `C=CCNc1nc(Nc2ccc(Cl)cc2)nc(OC)n1`: -3%; for `CCCC(=O)NC(=S)Nc1ccc(CN2CCOCC2)cc1`: -4.1%.
The same measure for `Cc1[nH][nH]c(=O)c1C(c1ccc2c(c1)OCO2)c1c(C)[nH][nH]c1=O`: 44%; for `CCn1c(SCC(=O)N/N=C/C=C/c2ccccc2[N+](=O)[O-])nnc1-c1ccccc1`: 1.3%; for `CN(CCOc1ccc(Br)cc1)CC(=O)Nc1cccc(S(=O)(=O)NC2=NCCC2)c1`: -4.6%.
`CC1(C)CC(=O)CC2(C1)NCC(c1ccccc1Cl)c1c2[nH]c2ccccc12` (configuration not stated): the inhibition is -3.4%.
As to `NNC(=O)COc1ccc(C2SCCS2)cc1`, the inhibition was -6.7%.
The same measure for `c1ccc2c(NC3C4CC5CC(C4)CC3C5)nc(N3CCOCC3)nc2c1` (configuration not stated): -4.8%.
